From PubChem BioAssay (NCATS) come the findings set out here.

Records with an inconclusive call do not appear. Active and inactive are the calls of the source. Unless noted, calls follow the shape of the dose curve; as a rule, active = well fitted curve in either direction with a large enough effect (not every such curve was filed as active); inconclusive = small, poorly fitted or top-dose-only effect, or another doubt; inactive = flat fitted curve, though single readings scatter. Some results are limits rather than exact numbers.

Experiment [1] can be described thus: AP1 Signaling Pathway (AID 357).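 Also: ME-180 reporter cells stimulated with EGF at its EC50 level; % is scaled to controls: 0 for no effect and ±100 for the full control effect.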 The following applies: ME-180 AP-1-bla reporter, EGF-induced, beta-lactamase ratio, 5 h; at 7.69 µM (top of the series) unless noted. The essentials:
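In this screen, ME-180 cells in Opti-MEM with 0.5% dialyzed FBS received EC50 EGF and compound titrations for 5 h. AP-1 reporter beta-lactamase was detected via CCF4 ratio, giving AC50 for positive and negative modulators.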

A short description of experiment [2]: Stat Signaling Pathway (AID 446).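 Also: ME-180 cervical cancer cells given 40 pM IL-6 alongside compound; SIE-controlled beta-lactamase reporter measured as 460/530 nm FRET emission ratio; % is scaled to controls: 0 for no effect and ±100 for the full control effect.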 The following applies: ME-180 SIE beta-lactamase reporter, IL-6 stimulated, 5 h; at 7.69 µM (top of the series) unless noted. The gist of the method:
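Reporter line: ME-180 cervical carcinoma, SIE-beta-lactamase. Treatment: compound with 40 pM IL-6, 5 hrs, 37 C, in low-serum OPTI-MEM with 10 mM HEPES pH 7.3. Detection: 460/530 nm fluorescence.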

The target of experiment [3] is Glucocorticoid receptor (Homo sapiens) (UniProt P04150). Briefly: GR-EFC Redistribution (AID 451; calls by dose curve; also: potency is read from the fitted curve at half-maximal effect). The following applies: CHO-K1 GR-EFC translocation, beta-gal luminescence, 2 h. The essentials:
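CHO-K1 cells expressing nuclear EA and GR-ED fragments of b-gal; compounds titrated up to 46 uM final, 2 h at 37 C. GR nuclear translocation read as complemented b-gal luminescence after 1 h RT detection.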

Experiment [4] has as its target Mitogen-activated protein kinase 10 (Mus musculus) (UniProt Q61831). Briefly: JNK3 AlphaScreen Assay (AID 530).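 Also: kinase came from lysate of stimulated human HepG2 cells; signal reports phosphorylation of biotinylated GST-cJun 1-79 at Ser73 with 10 µM ATP; % is scaled to controls: 0 for no effect and ±100 for the full control effect.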 The gist of the method:
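qHTS format: compounds tested as titrations against IL-1beta/TNF-alpha-activated HepG2 lysate JNK3 with biotin-GST-cJun substrate and 10 uM ATP at room temperature. Loss of anti-phospho-cJun AlphaScreen signal indicates inhibition.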
(In general: Alpha assays give light when donor and acceptor beads are brought close together.)

Experiment [5] has as its target 3',5'-cyclic-AMP phosphodiesterase 4B (Homo sapiens) (UniProt Q07343). Briefly: qHTS Assay for Inhibitors of PDE-IV (AID 607; active = well fitted activation curve with a large enough effect in the main read-out, with a control signal flat, not every such curve was filed as active; also: % of control where 0% means no effect). The gist of the method:
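Cell-based read-out of cAMP via a modified cyclic nucleotide-gated channel and membrane potential dye (535/590 nm) in HEK293 cells expressing PDE4 endogenously. Compounds tested up to 22.9 uM final; 100 uM RO 20-1724 reference.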
(Quantitative high-throughput screening tests each substance at several concentrations.)

Experiment [6] in a line: qHTS Assay for Lipid Storage Modulators (AID 1519; calls by dose curve). The following applies: Drosophila S3 cells, BODIPY lipid droplet/cell ratio, laser cytometry, cells loaded with oleic acid; for activity change, negative = inhibition: at 57.5 µM (top of the series). The essentials:
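Cells seeded at 5,000 per well were treated with compounds over a concentration series and loaded with oleic acid (400 uM, as added). Lipid droplet fluorescence (488 nm excitation, 500-530 nm channel) was read by laser-scanning cytometry and normalized to 20 uM Triacsin C.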

The target in experiment [7] is Cytochrome P450 1A2 (Homo sapiens) (UniProt P05177). Nature of the experiment: p450-cyp1a2 (AID 410; calls by dose curve; also: potency is read from the fitted curve at half-maximal effect). The gist of the method: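 Human CYP1A2 (20nM) demethylated Luciferin-ME at its Km (100uM) in 100mM KPO4. After 10 min compound preincubation, NADPH regeneration ran the reaction 60 min at room temperature. Luciferin was read by luminescence, normalized to 57 uM furafylline.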

A short description of experiment [8]: NFAT Signaling Pathway (AID 444).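 Also: carbachol stimulus at about its EC50 of 1 µM final; % is scaled to controls: 0 for no effect and ±100 for the full control effect.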 The conditions noted are these: Jurkat NFAT-bla M1, carbachol, beta-lactamase ratio, 5 h; at 7.69 µM (top of the series) unless noted. The gist of the method:
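Jurkat cells with NFAT-driven β-lactamase reporter and co-expressed M1 receptor, stimulated with carbachol (final 1 uM, ~EC50), compound titration, 5 h at 37 °C. CCF4 loaded 1 h at RT; 460/530 nm ratio gave %activity and AC50.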

Experiment [9] deals with Glucocorticoid receptor (Homo sapiens) (UniProt P04150). Briefly: GR-GFP Redistribution (AID 450;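 active = compounds whose dose series gives a full or clear partial fitted curve of increased nuclear translocation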; also: potency is read from the fitted curve at half-maximal effect). The following applies: U2OS GR-GFP nuclear translocation, laser cytometry, 2 h.
Experiment [10] has as its target Ubiquitin carboxyl-terminal hydrolase 1 (Homo sapiens) (UniProt O94782). Nature of the experiment: Inhibitors of USP1/UAF1: Pilot qHTS (AID 504865; active = well fitted inhibition curve with a large enough effect;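 also: rhodamine fluorescence freed from ubiquitin-rhodamine substrate followed over time; top concentration of the series differs between compounds; % is scaled to controls: 0 for no effect and ±100 for the full control effect; nearly all actives have a fitted effect of over 35% in size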). The gist of the method:
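USP1/UAF1 complex at 1 nM preincubated 15 min at room temperature with compound, then Ub-Rho substrate added at 150 nM final. Fluorescence (480/540 nm) read kinetically in 50 mM HEPES pH 7.8, 0.5 mM EDTA, 1 mM TCEP, 0.1 mg/ml BSA, 0.01% Tween-20.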

Where [11] appears, read: measured here: cell count channel max response.
[12] abbreviates: measured here: lipid channel max response.

Sequence of 3',5'-cyclic-AMP phosphodiesterase 4B (Homo sapiens) (Q07343 whole entry, looked up): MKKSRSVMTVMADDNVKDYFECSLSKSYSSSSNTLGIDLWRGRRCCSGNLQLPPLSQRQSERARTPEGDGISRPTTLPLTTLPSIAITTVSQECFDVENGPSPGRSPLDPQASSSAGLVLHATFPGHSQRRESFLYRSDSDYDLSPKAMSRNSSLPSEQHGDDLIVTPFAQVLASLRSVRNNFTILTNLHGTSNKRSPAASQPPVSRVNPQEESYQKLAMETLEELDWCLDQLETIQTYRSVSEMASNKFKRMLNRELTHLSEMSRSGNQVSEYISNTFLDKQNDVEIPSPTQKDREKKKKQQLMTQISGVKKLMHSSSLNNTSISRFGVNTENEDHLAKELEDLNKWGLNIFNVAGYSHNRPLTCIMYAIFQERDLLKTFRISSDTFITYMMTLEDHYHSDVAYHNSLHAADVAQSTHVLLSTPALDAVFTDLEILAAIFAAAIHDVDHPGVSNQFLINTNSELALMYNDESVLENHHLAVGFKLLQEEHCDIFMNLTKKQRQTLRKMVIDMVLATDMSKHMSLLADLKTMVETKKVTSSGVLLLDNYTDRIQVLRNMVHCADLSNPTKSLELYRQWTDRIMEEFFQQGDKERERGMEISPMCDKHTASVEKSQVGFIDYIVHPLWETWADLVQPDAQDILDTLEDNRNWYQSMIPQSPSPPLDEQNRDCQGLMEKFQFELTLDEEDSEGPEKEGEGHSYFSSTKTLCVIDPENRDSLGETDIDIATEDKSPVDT
Sequence of Ubiquitin carboxyl-terminal hydrolase 1 (Homo sapiens) (O94782 whole entry, looked up): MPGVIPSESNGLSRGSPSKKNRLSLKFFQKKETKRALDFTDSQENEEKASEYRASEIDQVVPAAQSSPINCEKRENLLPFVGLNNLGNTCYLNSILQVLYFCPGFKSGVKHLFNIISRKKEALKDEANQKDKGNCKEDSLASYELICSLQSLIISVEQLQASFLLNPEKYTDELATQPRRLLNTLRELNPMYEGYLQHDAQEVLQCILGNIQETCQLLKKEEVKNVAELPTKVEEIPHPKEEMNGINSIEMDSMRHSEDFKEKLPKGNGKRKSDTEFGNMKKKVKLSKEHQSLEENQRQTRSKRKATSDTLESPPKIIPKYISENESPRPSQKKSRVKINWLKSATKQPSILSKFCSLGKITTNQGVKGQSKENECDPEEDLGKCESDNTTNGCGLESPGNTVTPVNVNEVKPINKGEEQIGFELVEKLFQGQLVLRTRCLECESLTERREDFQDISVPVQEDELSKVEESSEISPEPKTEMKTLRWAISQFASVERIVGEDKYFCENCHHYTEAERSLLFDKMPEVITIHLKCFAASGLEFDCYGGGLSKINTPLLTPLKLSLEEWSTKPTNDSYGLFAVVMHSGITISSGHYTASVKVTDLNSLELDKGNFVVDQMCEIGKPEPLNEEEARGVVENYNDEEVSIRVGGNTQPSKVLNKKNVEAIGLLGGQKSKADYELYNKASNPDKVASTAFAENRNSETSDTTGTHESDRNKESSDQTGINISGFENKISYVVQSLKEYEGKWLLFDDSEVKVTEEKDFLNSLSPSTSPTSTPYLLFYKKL
Sequence of Glucocorticoid receptor (Homo sapiens) (P04150 whole entry, looked up, the tested form may be a part): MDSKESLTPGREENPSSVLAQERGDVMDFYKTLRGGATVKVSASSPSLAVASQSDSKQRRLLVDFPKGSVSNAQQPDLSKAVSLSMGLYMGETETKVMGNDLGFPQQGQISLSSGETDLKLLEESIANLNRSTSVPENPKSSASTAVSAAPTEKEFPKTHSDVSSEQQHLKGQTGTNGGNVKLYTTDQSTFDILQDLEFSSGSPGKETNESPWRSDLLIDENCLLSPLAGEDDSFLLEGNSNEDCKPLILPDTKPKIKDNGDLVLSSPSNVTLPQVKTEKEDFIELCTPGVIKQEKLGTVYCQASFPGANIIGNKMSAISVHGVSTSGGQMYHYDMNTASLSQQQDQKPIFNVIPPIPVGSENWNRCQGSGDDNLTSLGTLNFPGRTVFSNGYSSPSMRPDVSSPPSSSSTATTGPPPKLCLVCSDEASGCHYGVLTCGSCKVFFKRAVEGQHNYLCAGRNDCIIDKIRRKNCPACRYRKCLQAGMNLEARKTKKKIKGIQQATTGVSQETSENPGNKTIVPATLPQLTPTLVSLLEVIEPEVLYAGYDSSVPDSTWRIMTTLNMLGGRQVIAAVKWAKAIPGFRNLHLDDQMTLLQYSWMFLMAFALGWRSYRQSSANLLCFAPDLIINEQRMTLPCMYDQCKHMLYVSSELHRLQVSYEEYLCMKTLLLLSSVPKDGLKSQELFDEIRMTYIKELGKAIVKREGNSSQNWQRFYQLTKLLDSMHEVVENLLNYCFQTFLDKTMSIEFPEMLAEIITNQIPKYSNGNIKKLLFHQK
Sequence of Cytochrome P450 1A2 (Homo sapiens) (P05177 whole entry, looked up): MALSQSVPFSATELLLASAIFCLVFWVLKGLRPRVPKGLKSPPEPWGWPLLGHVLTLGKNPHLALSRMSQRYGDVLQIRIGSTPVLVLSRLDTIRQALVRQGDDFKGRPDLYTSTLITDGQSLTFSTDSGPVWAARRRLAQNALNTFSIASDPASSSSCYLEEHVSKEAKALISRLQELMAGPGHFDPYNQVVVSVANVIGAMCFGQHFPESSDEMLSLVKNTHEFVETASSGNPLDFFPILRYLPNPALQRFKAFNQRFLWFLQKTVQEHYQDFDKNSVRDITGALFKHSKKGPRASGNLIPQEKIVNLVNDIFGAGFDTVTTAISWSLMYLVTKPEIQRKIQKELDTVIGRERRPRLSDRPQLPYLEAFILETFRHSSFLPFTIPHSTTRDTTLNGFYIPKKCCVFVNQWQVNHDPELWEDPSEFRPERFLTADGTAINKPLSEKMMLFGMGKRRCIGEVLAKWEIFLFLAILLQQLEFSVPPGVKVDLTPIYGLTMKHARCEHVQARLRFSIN

On to `O=C(c1ccco1)N1CCC2(CC1)CCN(c1ccncc1)CC2`, for which the activity change, negative = inhibition was -14.6% (inactive) in experiment [1] and 3.95% (inactive) in experiment [6]. The activity, negative = inhibition in experiment [2] is 11.2% (inactive). Besides, in [3], the Potency is > 46 µM (inactive). The Potency entry in experiment [4] and in experiment [5] was “inactive” each time. For the same compound, the figures for the max response in [6] (setting [11]) and in [6] (setting [12]) were -3.62% and 0.777%, respectively.

Turning to `CN(C)C(=O)c1ccc(-c2nc(NCc3cccnc3)c3ccccc3n2)cc1`, the Potency in experiment [7] is 10 µM (active); in experiment [9], > 46 µM (inactive); in experiment [3] it was > 46 µM (inactive). The activity change, negative = inhibition in experiment [8] is 9.73% (inactive); in experiment [6], 8.76% (inactive). Further, the Potency entry in experiment [4], in [5] and in experiment [10] was “inactive” throughout. Moreover, the max response in [6] (setting [11]) came out at 17%; in experiment [6] (setting [12]), 24.6%.

Consider `COc1ccccc1CNc1ncncc1-c1ccc(N(C)C)cc1`, for which the activity change, negative = inhibition was -14.4% (inactive) in experiment [1], -2.91% (inactive) in experiment [8] and 7.79% (inactive) in [6]. Moreover, the activity, negative = inhibition in [2] is -7.61% (inactive). In addition, the Potency in experiment [9] and in [3] was > 46 µM (inactive) each time. The max response is -12.6% in experiment [6] (setting [11]) and -7.14% in experiment [6] (setting [12]).

As for `O=S(=O)(c1ccccc1)N1CCC2(CCN(c3ccncc3)CC2)CC1`, the figures for the activity change, negative = inhibition in [1] and in experiment [6] were 2.08% (inactive) and 3.52% (inactive), respectively. Also, the activity, negative = inhibition in experiment [2] was 1.98% (inactive). For the same compound, the Potency in experiment [3] is > 46 µM (inactive). Also, the Potency result in experiment [4] and in experiment [5] was “inactive” throughout. The max response in experiment [6] (setting [11]) is 9.97%; in [6] (setting [12]) it was 17%.

Regarding `CN(C)Cc1ccccc1-c1cncnc1NCc1ccccc1`, the activity change, negative = inhibition in experiment [1] was 9.42% (inactive); in experiment [6] it was 4.16% (inactive). In addition, the activity, negative = inhibition in experiment [2] is -4.85% (inactive). The Potency in [9] and in experiment [3] was > 46 µM (inactive) throughout. Also, the Potency entry in experiment [4], in experiment [5] and in experiment [10] was “inactive” throughout. The results for the max response in experiment [6] (setting [11]) and in experiment [6] (setting [12]) were 9.37% and 10.2%, respectively.

For the compound `Cc1cccc(CNc2cc(-c3cccc(NS(C)(=O)=O)c3)ncn2)c1`, the Potency in experiment [7] is 10 µM (active); in experiment [9], > 46 µM (inactive). The activity change, negative = inhibition was 20% (inactive) in experiment [8] and -2.47% (inactive) in [6]. In experiment [2], the activity, negative = inhibition is -17.8% (inactive). Moreover, the Potency result in experiment [4], in [5] and in experiment [10] was “inactive” in each case. The max response in experiment [6] (setting [11]) was -3.18%; in [6] (setting [12]), -3.48%.

Take `COCCn1c(=O)c(-c2ccc(F)cc2)nc2cnc(Oc3ccc(OC)cc3)nc21`: the activity change, negative = inhibition is -14.8% (inactive) in experiment [1], 0.536% (inactive) in [8] and -18.7% (inactive) in experiment [6]. Further, in experiment [2], the activity, negative = inhibition was -13.7% (inactive). For the same compound, the Potency is > 9.22 µM (inactive) in experiment [9] and > 46 µM (inactive) in [3]. The Potency entry in [4] and in experiment [5] was “inactive” each time. The values for the max response in [6] (setting [11]) and in experiment [6] (setting [12]) were -18.1% and -27.4%, respectively.

For `O=C(Oc1ccccc1)N1CCC2(CCCN(c3ccncc3)C2)CC1`, the figures for the activity change, negative = inhibition in experiment [1], in [8] and in experiment [6] were 14.2% (inactive), -80.6% (active) and 4.64% (inactive), respectively. Moreover, the activity, negative = inhibition in experiment [2] is 18.8% (inactive). Besides, the Potency in experiment [3] was > 46 µM (inactive). In addition, the Potency result in experiment [4] and in experiment [5] was “inactive” throughout. The max response is 1.04% in experiment [6] (setting [11]) and 10.6% in experiment [6] (setting [12]).

On to `COc1ccc(-c2nc3cnc(N4CCNCC4)nc3n(C3CC3)c2=O)cc1`, for which the Potency in [7] was 6.31 µM (active); in [9], > 9.22 µM (inactive); in [3] it was > 46 µM (inactive). In addition, the Potency result in experiment [4] and in [5] was “inactive” each time. The activity change, negative = inhibition in experiment [6] is 0.741% (inactive). Besides, the max response in experiment [6] (setting [11]) worked out at 4.22%; in [6] (setting [12]), 6.87%.
